Among all 340,000 compounds or so, about 1,000 (0.29%) were called active. Rule as the data show it: inconclusive = inhibition above about 29% without an active follow-up result; inactive = below that. The list is a sample of the results. Results with a measured potency or affinity are listed apart.

The test addresses Genome polyprotein (Dengue virus type 2 (strain 16681-PDK53)) (UniProt P29991). The test is described as follows: flavivirus cap methylation enzyme inhibition – biochemical, confirmation dose response, primary screen (AID 588689). The note with it: Dengue-2 NS5 methyltransferase capping enzyme assay, at 25 µM, stronger effect = higher value.
[1] abbreviates: measured here: pilot screen replicate inhibition.

By inhibition is commonly meant the drop in the measured response relative to a control, in per cent. Consider `Cc1cc(C)c(NC(=O)CN2C(=O)NC3(CCCCC3)C2=O)c(C)c1`, for which the inhibition is -3.21% (inactive).

Consider `Cc1cccc(NC(=O)CN(C)S(=O)(=O)c2ccc(-c3ccc(=O)[nH]n3)s2)c1C`, for which the inhibition is -3.18% (inactive).

As to `CC(=O)CC(=O)NC1CCc2ccccc21` (stereo unspecified), the inhibition was -2.7% (inactive).

Regarding `CC1=CC(=O)C(C(C)C)=C/C1=N/OS(=O)(=O)c1ccccc1`, the inhibition was -4.66% (inactive).

Turning to `CCOc1ccc(C(=O)c2ccccc2C(=O)O)cc1OCC`, the inhibition is -7.73% (inactive).

With `CC1(C)SC(=S)N(/N=C/c2ccccc2)C1N(O)C(=O)Nc1ccc([N+](=O)[O-])cc1` (stereo unspecified), the inhibition was -1.56% (inactive).

As for `CC(=O)N(C1=C(N2CCOCC2)C(=O)c2ccccc2C1=O)c1ccc(C(=O)O)cc1`, the inhibition is 24.1% (inactive).

Regarding `CC(=O)N(C1=C(O)c2ccccc2C(=O)C1=O)C1CCCCC1`, the inhibition is 4.86% (inactive).

Turning to `COc1ccccc1N(/N=C1\Sc2ccccc2C1=O)C(C)=O`, the inhibition is 0.77% (inactive).

Consider `CC(=O)N(C1=C(N)C(=O)c2ccccc2C1=O)c1ccccc1`, for which the inhibition was -4.08% (inactive).

For `CC(=O)N(c1ccccc1)C1CCCC1`, the inhibition was -5.78% (inactive).

For the compound `COc1ccccc1N(C(C)=O)c1nc(C)cc(C)c1C#N`, the inhibition was -9.48% (inactive).

As to `CC(C)CCCN1C(Nc2ccccc2)=NC[C@@H]1C`, the inhibition was -8.02% (inactive).

Regarding `O=C(COC(=O)/C=C/c1ccc(C(F)(F)F)cc1)NCc1ccco1`, the inhibition is 1.3% (inactive).

As to `COc1ccccc1NC(=O)CN1C(=O)COc2ccc(S(=O)(=O)N3CCCCCC3)cc21`, the inhibition is -3.55% (inactive).

In the case of `COc1cccc(C(=O)Nn2c(-c3cccs3)nc3ccccc3c2=O)c1OC`, the inhibition was -3.56% (inactive).

As for `O=C(NCc1ccccn1)c1ccc(Cn2cc(C(F)(F)F)ccc2=O)cc1`, the inhibition is -5.74% (inactive).

Turning to `Cn1c(=O)c2c(ncn2CC(=O)N2CCc3ccccc3C2)n(C)c1=O`, the inhibition was -0.55% (inactive).

With `Cc1ccc(S(=O)(=O)N2[C@@H](c3ccccc3)C(C(=O)O)=CC[C@H]2c2ccc(Cl)cc2)cc1`, the inhibition was 13.2% (inactive).

In the case of `Cc1ccc([C@H]2C(C(=O)O)=CC[C@@H](c3ccc(Cl)cc3)N2S(=O)(=O)c2ccc(C)cc2)cc1`, the inhibition was 23.2% (inactive). The inhibition under setting [1] amounted to 7.95%.

For the compound `CCc1ccc([C@@H]2CC=C(C(=O)O)[C@H](c3ccc(F)cc3)N2S(=O)(=O)c2ccc(C)cc2)cc1`, the inhibition is 15.9% (inactive).

Regarding `CCc1ccc([C@@H]2CC=C(C(=O)O)[C@H](c3ccccc3)N2S(=O)(=O)c2ccc(C)cc2)cc1`, the inhibition is 15.1% (inactive).

As for `CCCC[C@@H]1C=C(C(=O)O)[C@H](c2ccc(Cl)cc2)N1S(=O)(=O)c1ccc(C)cc1`, the inhibition was 9.27% (inactive). Further, under setting [1], the inhibition was 1.23%.

For the compound `CCCCC[C@@H]1C=C(C(=O)O)[C@H](c2ccc(C)cc2)N1S(=O)(=O)c1ccc(C)cc1`, the inhibition was 10.4% (inactive).
